# Experimental data reported in PubChem BioAssay AID493203 (National Center for Advancing Translational Sciences (NCATS), 2011).
# Records with an inconclusive call do not appear. Where a call stands in place of a potency, no number is given. Activity calls are given as the source filed them. Calls come from the whole dose curve; as a rule, active = well fitted activation curve with a large enough effect; inconclusive = small, poorly fitted or top-dose-only effect; inactive = flat fitted curve, though single readings scatter.
# Assay: qHTS Assay for NPC1 Promoter Activators: Initial hit validation from the primary screen
# Settings: Huh7 NPC1 promoter-luciferase reporter, luminescence, 24 h; series mostly up to 46.1 µM
# Source text: NIH Chemical Genomics Center [NCGC] NIH Molecular Libraries Probe Production centers Network [MLPCN] MLPCN Grant: MH089375-01A1 Assay Submitter (PI): Yiannis A. Ioannou NCGC Assay Overview: Niemann Pick Type C (NPC) is a rare neurodegenerative lipidosis that is characterized by lipid storage in the endosomal/lysosomal system. Treatment modalities for this devastating disease are currently non-existent due to the severe obstacles associated with accessing the central nervous system with proteins or genes. The majority of mutations causing NPC disease are missense mutations that are distributed throughout the length of the NPC1 protein, with the most prevalent being the I1061T allele. Although NPC1 mutant proteins may be functional, they are typically trapped in the ER due to misfolding. […] We have developed and optimized a cell based luciferase reporter assay in 1536 well format for the identification of up-regulators of the mutant NPC1 promoter. This assay presents data on the validation of hits from the primary screen.
# The NPC1 promoter is cloned in front of the luciferase reporter gene, therefore NPC promoter activation results in luciferase expression. Frozen stock of the NPC1 promoter transfected Huh7 cells were obtained from the laboratory of Dr. Yiannis Ioannou (The Mount Sinai School of Medicine, New York, NY). Cells were propagated and maintained at NCGC in medium containing RPMI-1640 supplemented with 10% FBS, 2mM L-glutamine, and 50ug/ml penicillin/streptomycin. Cells were harvested in and plated for assays in OP-MEM I reduced-serum medium supplemented with 10% FBS. The Amplite luciferase reporter gene assay kit was purchased from ABD Bioquest and prepared/stored according to manufacturers recommendations. qHTS Assay Setup: 1. Dispensed 5ul of Huh7 cells stably expressing NPC1-luciferase at a density of 1500 cells per well 1536-well plates. 2. Incubate cells at 37C, 5% CO2, and 95% humidity for 2 hours. 3. Transferred 23nl per well of compound in DMSO solution. 4. Incubated at 37C, 5% CO2, and 95% humidity for 24 hours. 5. Dispensed 3ul per well of Amplite reagent(ABD Bioquest) per well. 6. Incubate at ambient for 10 minutes. 7. Read using the luminescence protocol on the ViewLux plate reader (Perkin Elmer).
# Potency is the fitted concentration of half-maximal effect.
row,SMILES,Potency
1,Cc1noc(/C=C/N(C)C)c1S(=O)(=O)N1CCCC(C(=O)N2CCCCC2)C1 (stereo not given),inactive
2,CCOc1ccc(CNC(=O)C2CCCN(S(C)(=O)=O)C2)cc1OC (stereo not given),inactive
3,O=C(CN1C(=O)COc2ccc(Cl)cc21)NCC1CCCO1 (stereo not given),inactive
4,CCOC(=O)CSc1nc2cc3c(cc2cc1C#N)OCO3,888 nM (active)
5,CC1(C)CC(=O)c2c(O)c(-c3ccccc3)c(=O)n(-c3ccccc3)c2C1,inactive
6,O=C(O)CSc1nnc(-c2ccncc2)n1CCc1ccccc1,inactive
7,Fc1ccc(-c2nc3nc4ccccc4nc3n2Cc2ccco2)cc1,inactive
8,O=C(O)C1=CC[C@@H](c2ccc(Cl)cc2)N(S(=O)(=O)c2ccc(Cl)cc2)[C@H]1c1ccccc1,inactive
9,COC(=O)c1ccccc1NC(=O)c1ccc(-c2ccc(Br)cc2)o1,inactive
10,C=CCc1ccc(OCCOCCNCCOC)c(OC)c1,inactive
11,COc1ccc(/C=C\c2onc(C)c2S(=O)(=O)N2CCC(C(=O)NCCC(C)C)CC2)cc1,inactive
12,Nc1ccccc1C(=O)N/N=C1/C2CN3CCN(C2)CC1(Cc1ccccc1)C3,inactive
13,COc1ccccc1OCCCC(=O)NCc1ccco1,inactive
14,CC(C)C1(CCNC(=O)c2cccs2)CCOC(C)(C)C1 (stereo not given),inactive
15,O=C(c1cc2cc([N+](=O)[O-])ccc2oc1=O)n1cccn1,inactive
16,CCc1cc(C(=O)Nc2ccccc2)cs1,2230 nM (active)
17,O=C(CCS(=O)(=O)c1ccccc1)Nc1ccc(-c2nc3ccccc3s2)cc1,158 nM (active)
18,COc1cccc(NC(=O)CN2C(=O)CSc3ccc(S(=O)(=O)N4CCC(C)CC4)cc32)c1,inactive
19,CNC(=O)Cn1nc(C)c2ccccc2c1=O,inactive
20,CCCCc1cc(=O)oc2cc(OCC(=O)N3CCOCC3)ccc12,inactive

row,SMILES,Potency
1,N#C/C(=C\c1ccc[nH]1)C(=O)Nc1ccccc1Cl,3970 nM (active)
2,COC(=O)CSc1nc2cc3c(cc2cc1C#N)OCO3,315 nM (active)
3,Cc1ccc(S(=O)(=O)N2CCN(c3cnn(C)c(=O)c3Cl)CC2)cc1,inactive
4,O=C(CSc1nnc(-c2ccccc2)o1)Nc1ccccc1F,250 nM (active)
5,CC(=O)NC(CCCN1C(=O)c2ccccc2C1=O)c1nnn(C)n1 (stereo not given),inactive
6,CCCCn1c(Nc2ccc(OC)cc2)nc2ccccc21,inactive
7,CC(C)C(NC(=O)c1ccc([N+](=O)[O-])cc1Cl)C(=O)N1CCCC1 (stereo not given),inactive
8,CC(=O)[C@@H]1[C@@H](C(=O)c2ccc(C)cc2)[C@]2(C(=O)Nc3ccccc32)[C@H]2C=Cc3cc(F)ccc3N12,inactive
9,CC(Sc1nnc(C(F)(F)F)n1C)C(=O)Nc1ccc(S(N)(=O)=O)cc1 (stereo not given),inactive
10,CCCCCCC(=O)Nc1ccc(C(=O)N/N=C/c2cccnc2)cc1,inactive
11,COC(=O)c1cn(NC(=O)C2CCCCC2)c(=O)c2ccccc12,inactive
12,Cc1ccc(C2C3=C(CC(C)(C)CC3=O)N(CCN3CCOCC3)C3=C2C(=O)CC(C)(C)C3)cc1,inactive
13,Cc1cc(C)c2c(N)c(C(=O)Nc3ccc([N+](=O)[O-])cc3)sc2n1,396 nM (active)
14,COCCNC(=O)Cn1nc(-c2ccccc2)c2ccccc2c1=O,inactive
15,COc1ccc(NC(=O)CSc2ccc([N+](=O)[O-])cc2)cc1S(=O)(=O)N1CCOCC1,inactive
16,COc1ccccc1C(=O)Nc1nnc(SCC(=O)NC2CCCC2)s1,705 nM (active)
17,CC(C)(C)C(=O)N/C(N)=N/c1nc2ccccc2o1,499 nM (active)
18,CCCN(CCC)CCCNC(=O)c1cc2cc3ccc(Cl)cc3nc2o1,inactive
19,Nc1c(N(CCO)C(=O)/C=C/c2ccco2)c(=O)[nH]c(=O)n1Cc1ccccc1,inactive
20,CCCNC(=O)C1CCN(S(=O)(=O)c2ccc3[nH]c(=O)ccc3c2)CC1,inactive
